Measured values reported in PubChem BioAssay (EPA / NIEHS).
Activity calls are given as the source filed them. How the source made its calls: active means hit-call score of the fitted dose curve at least 0.9, where 1 is the maximum; inactive means score below 0.9.

Columns and labels:
Details in all cases: mRNA level, 48 h; actives raise or lower the signal
[1] = read-out: Cytochrome P450 (CYP2B6), CYP2B6 (gene 1555); test: LTEA_HepaRG_CYP2B6: Life Technologies and Expression Analysis (LTEA) Assay for Cytochrome P450 (CYP2B6) using HepaRG (AID 2283481)
How it was run: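 Differentiated human HepaRG cells in serum-free induction medium, dosed in duplicate for 48 h over 8 half-log concentrations topping at 100 uM (0.5% DMSO). CYP2B6 mRNA measured by TaqMan qRT-PCR, normalized to ACTB, GAPDH, POLR2A; bidirectional fit versus DMSO.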

CYP2C8 (gene 1558) = test: LTEA_HepaRG_CYP2C8: Life Technologies and Expression Analysis (LTEA) Assay for CYP2C8 using HepaRG (AID 2283483)
How it was run: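 Differentiated HepaRG cells in serum-free induction medium exposed 48 h in duplicate to 8 half-log concentrations from 100 uM in 0.5% DMSO. CYP2C8 mRNA by qRT-PCR normalized to ACTB, GAPDH, POLR2A; bidirectional fit versus DMSO.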

CYP4A11 (gene 1579) = test: LTEA_HepaRG_CYP4A11: Life Technologies and Expression Analysis (LTEA) Assay for CYP4A11 using HepaRG (AID 2283486)
How it was run: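 Differentiated HepaRG cells, 48 h after plating, exposed in duplicate for 48 h to 8 half-log concentrations up to 100 uM in 0.5% DMSO in serum-free induction medium. CYP4A11 mRNA measured by TaqMan qRT-PCR, normalized to ACTB, GAPDH and POLR2A.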

[2] = read-out: DNA damage-inducible transcript 3 (DDIT3), DDIT3 (gene 1649); test: LTEA_HepaRG_DDIT3: Life Technologies and Expression Analysis (LTEA) Assay for DNA damage-inducible transcript 3 (DDIT3) using HepaRG (AID 2283488)
How it was run: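 HepaRG plated 48 h, switched to serum-free induction medium, dosed 48 h (100 uM top, half-log, 8 pts, 0.5% DMSO, n=2); RNA isolated; DDIT3 by qRT-PCR; bidirectional curve fit vs DMSO.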

[3] = read-out: Pro-epidermal growth factor (Homo sapiens) (UniProt P01133); test: LTEA_HepaRG_EGF: Life Technologies and Expression Analysis (LTEA) Assay for Epidermal growth factor (EGF) using HepaRG (AID 2283489)
How it was run: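 HepaRG cells (~100,000/well, 48 h pre-culture) exposed in duplicate for 48 h in serum-free induction medium to 8 half-log concentrations up to 100 uM in 0.5% DMSO. EGF mRNA by qRT-PCR, normalized to ACTB/GAPDH/POLR2A; bidirectional fit versus DMSO.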

[4] = read-out: Early growth response protein 1 (EGR1) transcription factor, EGR1 (gene 1958); test: LTEA_HepaRG_EGR1: Life Technologies and Expression Analysis (LTEA) Assay for Early growth response protein 1 (EGR1) transcription factor using HepaRG (AID 2283490)
How it was run: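 Differentiated HepaRG cells in serum-free induction medium exposed 48 hours, duplicate, to 8 half-log concentrations up to 100 uM in 0.5% DMSO. EGR1 mRNA measured by TaqMan qRT-PCR, normalized to ACTB, GAPDH, POLR2A; bidirectional fit versus DMSO.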

[5] = read-out: Cytochrome P450 2C19 (Homo sapiens) (UniProt P33261); test: LTEA_HepaRG_CYP2C19: Life Technologies and Expression Analysis (LTEA) Assay for CYP2C19 using HepaRG (AID 2283482)
How it was run: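 Differentiated HepaRG cells in serum-free induction medium exposed 48 h in duplicate, 8 concentrations from 100 uM by half-log steps in 0.5% DMSO. CYP2C19 mRNA measured by TaqMan qRT-PCR, normalized to ACTB, GAPDH, POLR2A. Bidirectional fit versus DMSO.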

CYP2C9 (gene 1559) = test: LTEA_HepaRG_CYP2C9: Life Technologies and Expression Analysis (LTEA) Assay for CYP2C9 using HepaRG (AID 2283484)
How it was run: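 Differentiated human HepaRG cells in serum-free induction medium were exposed 48 h to chemicals in 8-point half-log series from 100 uM (0.5% DMSO), in duplicate. CYP2C9 mRNA was measured by qRT-PCR, normalized to ACTB/GAPDH/POLR2A, with bidirectional fitting versus DMSO.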

[6] = read-out: Cytochrome P450 3A4 (Homo sapiens) (UniProt P08684); test: LTEA_HepaRG_CYP3A4: Life Technologies and Expression Analysis (LTEA) Assay for CYP3A4 using HepaRG (AID 2283487)
How it was run: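 HepaRG, 48 h exposure, 8-pt CRC from 100 uM (half-log), 0.5% DMSO, duplicates; serum-free induction medium. Readout: CYP3A4 mRNA, qRT-PCR, ACTB/GAPDH/POLR2A normalization. Bidirectional fit vs DMSO.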

CYP2E1 (gene 1571) = test: LTEA_HepaRG_CYP2E1: Life Technologies and Expression Analysis (LTEA) Assay for CYP2E1 using HepaRG (AID 2283485)
How it was run: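 Human liver line HepaRG, plated 48 h, then serum-free induction medium + chemical x 48 h; 8-pt CRC from 100 uM, half-log, 0.5% DMSO, n=2. Readout: CYP2E1 mRNA qRT-PCR vs ACTB/GAPDH/POLR2A; bidirectional fit vs DMSO.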

Measured: AC50

Cytochrome P450 3A4 (Homo sapiens), sequence (P08684 whole entry, looked up): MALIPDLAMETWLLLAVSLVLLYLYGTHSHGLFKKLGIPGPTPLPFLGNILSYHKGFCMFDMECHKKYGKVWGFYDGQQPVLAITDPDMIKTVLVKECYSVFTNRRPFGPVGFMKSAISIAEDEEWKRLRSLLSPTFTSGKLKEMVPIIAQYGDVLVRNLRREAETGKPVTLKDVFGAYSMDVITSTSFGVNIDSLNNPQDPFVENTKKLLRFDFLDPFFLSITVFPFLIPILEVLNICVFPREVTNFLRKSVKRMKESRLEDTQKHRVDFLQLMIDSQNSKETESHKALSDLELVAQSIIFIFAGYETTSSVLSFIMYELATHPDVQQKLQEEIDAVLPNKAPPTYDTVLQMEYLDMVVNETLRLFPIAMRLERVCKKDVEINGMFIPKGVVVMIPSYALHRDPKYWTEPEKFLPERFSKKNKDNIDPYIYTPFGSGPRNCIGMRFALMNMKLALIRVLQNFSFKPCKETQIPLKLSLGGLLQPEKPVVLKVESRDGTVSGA
Cytochrome P450 2C19 (Homo sapiens), sequence (P33261 whole entry, looked up): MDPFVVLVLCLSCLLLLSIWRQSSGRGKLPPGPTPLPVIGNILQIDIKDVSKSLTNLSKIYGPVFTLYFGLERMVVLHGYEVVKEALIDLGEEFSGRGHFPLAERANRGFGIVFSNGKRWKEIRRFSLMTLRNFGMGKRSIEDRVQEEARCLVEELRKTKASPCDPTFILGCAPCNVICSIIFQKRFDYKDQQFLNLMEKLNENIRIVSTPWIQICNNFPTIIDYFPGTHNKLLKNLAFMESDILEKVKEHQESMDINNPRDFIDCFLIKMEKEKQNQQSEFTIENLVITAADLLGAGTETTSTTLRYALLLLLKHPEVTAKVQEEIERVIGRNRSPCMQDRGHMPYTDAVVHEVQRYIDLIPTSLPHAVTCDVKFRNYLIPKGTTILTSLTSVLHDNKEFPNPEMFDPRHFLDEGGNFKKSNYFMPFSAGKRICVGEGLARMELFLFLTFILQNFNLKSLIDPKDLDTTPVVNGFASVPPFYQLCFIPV

CC[C@H](C)C(=O)O[C@H]1C[C@@H](C)C=C2C=C[C@H](C)[C@H](CC[C@@H]3C[C@@H](O)CC(=O)O3)[C@H]21
inactive: [1] | CYP2C8 (gene 1558) | CYP4A11 (gene 1579) | [2] | [3] | [4]

CN(C)c1ccc(N=NS(=O)(=O)O)cc1
active: CYP2C8 (gene 1558) 2.62 µM
not listed: CYP2E1 (gene 1571)
inactive: all other assays above

Oc1ccc2c(c1)-c1ccccc1C2
active: [1] 50 µM
not listed: CYP2E1 (gene 1571)
inactive: all other assays above

Cc1ccc(O)cc1
inactive: [2] | [3]

NC(=O)NO
inactive: [2] | [3] | [4]

O=C1OC(=O)C2C3C=CC(C3)C12 (stereo not drawn)
not listed: CYP2E1 (gene 1571)
inactive: all other assays above

CCOCCO
not listed: [4] | CYP2E1 (gene 1571)
inactive: all other assays above

CCOC(=O)CC(CC(=O)OCC)(OC(C)=O)C(=O)OCC
not listed: CYP2E1 (gene 1571)
inactive: all other assays above

CNS(=O)(=O)c1cc(C(=O)N2CCC(CCN3C4CCC3CC(n3c(C)nc5ccccc53)C4)(c3cccc(F)c3)CC2)c(Cl)cc1F (stereo not drawn)
inactive: [6] | [3] | [4]
active: [1] 21.7 µM | [5] 50 µM | CYP2C8 (gene 1558) 25.7 µM | CYP2C9 (gene 1559) 19.2 µM | CYP4A11 (gene 1579) 18.5 µM | [2] 29 µM

COc1ccc(/C=C/S(=O)(=O)NC(=O)c2ccc(C)cc2Cl)cc1
active: [1] 89.8 µM
not listed: CYP2E1 (gene 1571)
inactive: all other assays above

CCCCCCCCCCCCCCCO
not listed: CYP2E1 (gene 1571)
inactive: all other assays above

CC(C)(O)c1coc(S(=O)(=O)NC(=O)Nc2c3c(cc4c2CCC4)CCC3)c1
active: [1] 2.62 µM
not listed: [5] | [6] | CYP2E1 (gene 1571)
inactive: all other assays above

CCCN(C1CCN(C(=O)C2CCNCC2)CC1)[C@@H]1CCc2ccc(OC)cc2C1
active: [1] 87.9 µM | [5] 86.3 µM | CYP2C8 (gene 1558) 86.5 µM | CYP2C9 (gene 1559) 80.3 µM | CYP4A11 (gene 1579) 90.7 µM | [6] 86.7 µM | [2] 50 µM
inactive: [3] | [4]

CCCCC(CC)COC(=O)c1ccc(C(=O)OCC(CC)CCCC)cc1 (stereo not drawn)
not listed: [4] | CYP2C9 (gene 1559)
inactive: all other assays above

CCCC(=O)OCC
not listed: CYP2E1 (gene 1571)
inactive: all other assays above

CC(C)c1cccc(C(C)C)c1N1C(=O)c2ccc(O)cc2C1=O
inactive: CYP2C8 (gene 1558) | CYP2C9 (gene 1559) | [3]
active: [1] 88.6 µM | [5] 91.5 µM | CYP4A11 (gene 1579) 72 µM | [6] 11.6 µM | [2] 74.9 µM

CCOc1cccc(-n2cc(C(=O)N3CCN(c4cc(C(=O)O)c5ccccc5c4)CC3)nc2-c2ccc(C)cc2)c1
active: [1] 26.5 µM | [5] 32.6 µM | CYP2C8 (gene 1558) 25.6 µM | CYP2C9 (gene 1559) 31.6 µM | CYP4A11 (gene 1579) 28.9 µM | [6] 31.1 µM | [2] 12.4 µM | [3] 88 µM | [4] 83.7 µM

Clc1nc(Cl)c(Cl)c(Cl)c1Cl
not listed: CYP2E1 (gene 1571)
inactive: all other assays above

CC(C)=CCC/C(C)=C\CO
inactive: [2] | [3] | [4]

CC(=O)c1ccc2c(c1)[C@H](NC(=O)c1ccc(F)cc1)[C@@H](O)C(C)(C)O2
active: [1] 68.4 µM | [5] 16.3 µM | [6] 18 µM
not listed: CYP2E1 (gene 1571)
inactive: all other assays above

O=C1CCCCCN1
not listed: CYP2E1 (gene 1571)
inactive: all other assays above

O=c1[nH]c2ccc(S(=O)CCN3CCC(Cc4ccc(F)cc4)CC3)cc2o1 (stereo not drawn)
active: [1] 82.3 µM | CYP2C8 (gene 1558) 78.5 µM | CYP2C9 (gene 1559) 71.1 µM | CYP4A11 (gene 1579) 82.6 µM | [6] 12.5 µM | [2] 50 µM | [3] 30.7 µM | [4] 50 µM

CC(C)=CCCC(C)CCO (stereo not drawn)
active: [1] 11.7 µM
not listed: CYP2E1 (gene 1571)
inactive: all other assays above

O=P(OC(CCl)CCl)(OC(CCl)CCl)OC(CCl)CCl
active: [5] 84.9 µM | CYP2C8 (gene 1558) 89.6 µM | CYP2C9 (gene 1559) 76.3 µM | CYP2E1 (gene 1571) 56 µM | CYP4A11 (gene 1579) 67.8 µM | [6] 88.5 µM | [2] 79.1 µM | [3] 88.8 µM | [4] 91.6 µM
